# Assay outcomes from PubChem.
# MsrA inhibitor = inhibits bovine methionine sulfoxide reductase A. 0.75% of 360,000 active. AID 651718. purified bovine MsrA, absorbance read-out. inhibition, % at 15.5 µM; in the data active = inhibition above about 4.5%;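 also: 0% = vehicle wells with enzyme and 100% = reference inhibitor wells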
# bovine MsrA act = bovine methionine sulfoxide reductase A activation; purified bovine MsrA, absorbance read-out; activation, % at 10.6 µM; 0.3% of 360,000 active; AID 602163; in the data active = activation above about 7.5%;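 also: 0% = vehicle and 100% = reference activator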
# 14-3-3 Bad PPI = disrupts binding of bovine 14-3-3 zeta to phospho-Bad peptide; TR-FRET 14-3-3zeta/Dy647-pBad peptide displacement, 1 h; inhibition, % at 21.7 µM; 0.71% of 220,000 active;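 active = inhibition above about 70%, limit read from the data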;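 also: 0% = full 14-3-3 plus peptide FRET controls and 100% = background without 14-3-3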
# pCIP destab = compounds decreasing mouse p/CIP protein stability; Q05BA5; F442A p/CIP-EGFP cells, EGFP fluorescence, 16 h; decrease of EGFP signal, % at 10 µM; 0.01% of 290,000 active; AID 1984;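 active = EGFP signal decrease of at least 30% at 10 µM or well 3 SD below plate mean, unless failing retest; inactive = the rest, including hits failing retest or dose response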
# An asterisk follows results filed as active; . = not tested or not shown. Shown are actives, neighbours in structure and some others; about 1.4% of the full set was active somewhere.
SMILES,MsrA inhibitor,bovine MsrA act,14-3-3 Bad PPI,pCIP destab
O=C(NCCN1CCC2(CC1)C(=O)NCN2c1ccccc1)c1ccc(F)cc1F,0,.,.,.
CCC(C)N1CCN(C(=O)Cc2ccccc2)CC1 (centres undefined),1,-1,80*,-3
CN(C)[C@@H]1C(=O)C(C(N)=O)=C(O)[C@@]2(O)C(=O)C3=C(O)c4c(O)cccc4[C@@](C)(O)C3C[C@@H]12 (some centres undefined),1,-9,.,.
CS(=O)(=O)N1Cc2cc(Br)ccc2-n2nncc2C1,0,.,.,.
Cc1cccc(-n2c(-c3cccs3)nc3ccccc3c2=O)c1,2,-4,71*,-13
CCN(CC)c1ccc(/C=C2/C(=O)NC(=O)N(Cc3ccco3)C2=O)cc1,4.6*,-10,-26,-12
COc1ccc(CCNCc2ccccn2)cc1OC,2,-6,75*,-2
CCCC(=O)NC(Oc1ccc(OC)cc1)C(Cl)(Cl)Cl (centres undefined),-1,-4,-11,-21
CCCC(=O)NC(Oc1ccccc1Cl)C(Cl)(Cl)Cl (centres undefined),0,-3,77*,8
COc1ccc(Br)cc1CN1CCN(C(=O)Cc2ccccc2)CC1,0,1,86*,-4
COc1ccc2nc(-c3ccc(CN4CCC(n5nnc6ccccc65)CC4)cc3)c(-c3ccccc3)nc2c1,3,.,.,.
COc1ccc2c3c([nH]c2c1)C(C)=NCC3,4,11*,6,3
COc1ccc(CN2CCN(C(=O)Cc3ccccc3)CC2)c(OC)c1,0,-4,47,-6
COc1ccc(CC(=O)N2CCN(C)CC2)cc1OC,0,0,73*,-2
O=c1cccc2n1CC1CC2CN(Cc2c(F)cccc2Cl)C1 (centres undefined),0,-3,77*,-1
CN(C)c1ccc(/C=C2/C(=O)NC(=O)N(Cc3ccco3)C2=O)cc1,3,-5,-1,-21
Clc1ccc(N2CCN(Cc3ccccc3Cl)CC2)cc1,0,-1,68,7
CCCC(=O)NC(Oc1ccc(Cl)cc1Cl)C(Cl)(Cl)Cl (centres undefined),1,-3,88*,0
CSc1nnc(C2CCNCC2)n1C,-1,-3,87*,-11
Clc1ccccc1CN1CCN(c2ccccc2)CC1,0,-4,83*,5
CN(C)[C@@H]1C(=O)C(C(N)=O)=C(O)[C@@]2(O)C(=O)C3=C(O)c4c(O)cccc4[C@@](C)(O)[C@H]3[C@H](O)[C@@H]12,1,-5,89*,-7
O=c1cccc2n1CC1CC2CN(Cc2cccc(Cl)c2Cl)C1 (centres undefined),0,0,-2,-6
COc1ccc(CC(=O)N2CCN(C)CC2)cc1,-1,-14,9,-4
CC(=O)N1CN2CN(C(C)=O)CC(C(=O)c3ccccc3)(C2)C1,-1,-9,3,3
CCN1CCN(Cc2ccc(OC(F)(F)F)cc2)CC1,1,-3,85*,-11
SMILES,MsrA inhibitor,bovine MsrA act,14-3-3 Bad PPI,pCIP destab
Cc1cc(C(=O)N2CCC3(CC2)OCCO3)no1,0,-7,.,2
O=C(NCCN1CCC2(CC1)C(=O)NCN2c1ccccc1)c1ccc(OC(F)(F)F)cc1,0,.,.,.
COc1ccc(C(=O)CC(c2ccc3c(c2)OCO3)c2c(O)c3ccccc3oc2=O)cc1OC (centres undefined),-1,-3,.,.
C=CCN1C(=O)/C(=C/c2cccs2)C(=O)NC1=S,1,-6,22,-11
CCOc1cc(C=O)ccc1O,4.6*,-10,.,.
CC(=O)C1C2c3ccccc3OC1(C)N=c1s/c(=C/c3cnn(C)c3)c(=O)n12 (centres undefined),8.1*,-4,1,-10
O=c1[nH]c2ccccc2n1CCCN1CCC(n2c(=O)[nH]c3cc(Cl)ccc32)CC1,1,7,92*,-3
COc1cccc(C(c2nnnn2-c2c(C)cccc2C)N2CCC(n3c(=O)[nH]c4ccccc43)CC2)c1OC (centres undefined),1,-3,.,.
O=C(c1ccncc1)C12CN3CN(CN(C3)C1)C2,1,-2,85*,0
O=C1NC(=S)N(Cc2ccco2)C(=O)/C1=C\c1cccs1,.,.,97*,-2
CCOC(=O)CNC(=O)N1Cc2cc(Br)ccc2-n2nncc2C1,0,.,.,.
CN(C)c1ccc(CN2CC=C(c3ccc(F)cc3)CC2)cc1,0,-8,73*,-2
O=C(NCCN1CCC2(CC1)C(=O)NCN2c1ccccc1)c1ccc(Cl)c(Cl)c1,0,.,.,.
CCOC(=O)c1c(C=O)c2ccccc2n1Cc1ccccc1F,4.6*,-3,.,-19
O=c1[nH]c2cc(Cl)ccc2n1C1CCN(Cc2ccc(-c3nc4ccc(F)cc4nc3-c3ccccc3)cc2)CC1,1,.,.,.
